# In the library only some 5.7% were active in any assay of this set; here they are far more common.
# GLP1R cytotox – cytotoxicity in counter-screen for GLP-1R inverse agonists. HEK293 cAMP-luciferase reporter cells, luminescence, 24 h. Potency, µM (series often up to 38.3 µM), usual class: inhibitors. hit rate 0.13% among 410,000;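 further: loss of luciferase light is scored as toxicity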
#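 Luminescence readout: signal drop marks cytotoxicity. Plated cells grew 12 h at 37 °C, 5% CO2, received 23 nL compound for 24 h, then got luciferase reagent, read after 12 min at RT.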
# GLP-1R inv ag – acts as inverse agonist at human GLP-1 receptor | HEK293 GLP-1R CRE-luciferase, luminescence, 24 h; GLP-1R form is constitutively active | Potency, µM (doses to about 38.3 µM), most hits filed as inhibitors | hit rate 1.6% among 410,000 | AID 624417; further: nearly all actives have a fitted effect of over 55% in size
# Target sequence (P43220 whole entry, looked up): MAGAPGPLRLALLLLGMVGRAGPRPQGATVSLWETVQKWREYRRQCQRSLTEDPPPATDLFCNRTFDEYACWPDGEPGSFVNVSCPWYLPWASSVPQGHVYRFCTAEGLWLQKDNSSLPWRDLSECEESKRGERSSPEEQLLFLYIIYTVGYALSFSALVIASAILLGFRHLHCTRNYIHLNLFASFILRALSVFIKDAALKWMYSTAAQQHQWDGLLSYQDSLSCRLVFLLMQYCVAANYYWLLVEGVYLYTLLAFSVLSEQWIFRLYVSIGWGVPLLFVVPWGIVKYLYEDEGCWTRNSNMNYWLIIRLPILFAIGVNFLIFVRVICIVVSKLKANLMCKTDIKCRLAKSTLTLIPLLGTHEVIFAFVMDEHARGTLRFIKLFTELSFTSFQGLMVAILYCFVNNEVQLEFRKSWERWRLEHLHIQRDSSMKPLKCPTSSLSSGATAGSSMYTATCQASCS
#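 Assay principle: reduced luminescence from a cAMP-responsive reporter in HEK293 cells co-expressing a constitutively active GLP-1R. Conditions: 24 hr compound incubation, 37 deg C, 5% CO2.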
# D3 ag – activates the human D3 dopamine receptor. P35462. D3R DiscoveRx beta-arrestin cells, luminescence, 90 min. max activation, %. hit rate 0.58% among 410,000; in the data active means max activation above about 30%
#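 Cells at 1500/well, incubated overnight, then treated with pinned compounds (dopamine as control) for 90 min at 37 degrees C. DiscoveRx reagent added for 30 - 60 minutes at room temperature; luminescence read.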
# ClpP mod – qHTS Assay for Activators of ClpP | ATP-dependent Clp protease proteolytic subunit (Bacillus subtilis (strain 168)), P80244 | purified B. subtilis ClpP, FRET peptide cleavage, 20 min | Potency, µM (highest dose often 57.5 µM) | hit rate 1.9% among 340,000 | AID 651965, 2013; active means well fitted falling curve with a large enough effect; inconclusive means small, poorly fitted or top-dose-only effect; inactive means no such curve, though single readings can be large or run the other way; further: the source files actives as falling curves though it sought activators and does not explain the sign; nearly all actives have a fitted effect of over 65% in size
#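 Buffer: 100 mM Tris/HCl pH8, 100 mM KCl, 0.05% low protease BSA, 2.5% glycerol, 0.01% Tween-20. ClpP 10 microg/mL final; 20 min RT; delta FRET normalized to ADEP and DMSO controls.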
# GLP-1R agonist – activates the human GLP-1 receptor; hit rate 0.007% among 380,000; Potency, µM (titrated, usually from 45.6 µM), usual class: activators; AID 624172; HEK293 GLP-1R CRE-luciferase, luminescence, 4-6 h; cells express a hypersensitive GLP-1R form; P43220
# D3 antag – D3 dopamine receptor (human) antagonism; D3R cells, DiscoveRx beta-arrestin luminescence, antagonist mode; active compounds read low; hit rate 2.5% among 360,000; P35462; max response, negative = inhibition, %; in the data active means max response below about -50%; inconclusive means no clear call, values can overlap the other calls
#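 Cells plated overnight at 1500 cells/well, then exposed to library compounds with dopamine controls for 90 minutes at 37 degrees C. DiscoveRx reagent added for 30–60 minutes at room temperature; luminescence read, quantitative HTS format.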
# Hits are given with their value; – = inactive; ? = inconclusive; · = no result shown. Unless noted, the call rests on the fitted dose curve; in most records, active means well fitted curve in the direction sought with a large enough effect; inconclusive means small, poorly fitted or top-dose-only effect, or another doubt; inactive means no such curve, though single readings can be large; an effect the other way counts as inactive or inconclusive.
SMILES,GLP1R cytotox,GLP-1R inv ag,D3 ag,ClpP mod,GLP-1R agonist,D3 antag
CC1(C(=O)NCc2ccccc2)Cc2c(-c3ccc4c(c3)OCO4)ccnc2O1 (stereo not drawn),–,2.8µM,–,–,–,?
Cc1ccc(C)c(NC(=O)c2nc(S(=O)(=O)Cc3ccc(F)cc3)ncc2Cl)c1,–,–,–,–,·,·
CCn1c(CNc2ccc(Cl)cc2)nnc1SCc1ccccc1,–,11.2µM,–,–,–,–
N#CC1(NC(=O)CSc2n[nH]c(-c3ccccc3)n2)CCCCC1,–,–,–,14.1µM,–,–
Cc1nc(-c2ccc(S(=O)(=O)NCc3ccc(N(C)C)cc3)cc2)co1,–,–,–,–,–,·
CCCCn1c(SCC(=O)N2c3ccccc3Sc3ccccc32)nc2c1c(=O)n(C)c(=O)n2C,–,11µM,–,–,–,?
Cc1nnc(SCc2ccccc2Cl)c2cc3occc3n12,–,–,–,–,·,·
COc1ccccc1C(CCNCc1ccc(N(C)C)cc1)c1ccc(OC(C)C)cc1 (stereo not drawn),?,?,–,–,–,?
CCn1c(=O)cc(OCC(=O)NCc2ccccc2Cl)c2ccccc21,–,–,–,–,–,·
C=C1CC(Cn2cc(Br)c(=O)[nH]c2=O)(c2ccc(-c3ccccc3)cc2)OC1=O (stereo not drawn),–,–,–,–,–,-89.0
Cc1ccc2c(c1)N(CCC(=O)NCc1ccccn1)C(=O)CO2,–,–,–,–,–,-63.6
CC(=O)Nc1ccc(-c2cc3ccccc3o2)cc1,–,–,–,14µM,–,–
Cc1c(C=O)ccc(N(C)C)c1C,·,·,·,–,·,·
O=C(CSCc1ccccc1Cl)Nc1c[nH]c(=O)[nH]c1=O,–,–,–,28µM,–,–
Cc1cc(/C=N/NC(N)=S)c(C)n1-c1ccc(Cl)cc1,?,?,–,–,–,-58
CCOCCCNC(=O)/C(C#N)=C/c1cc(OC)c(O)c([N+](=O)[O-])c1,?,?,–,·,–,–
Cc1ccc(-c2cnc(C(O)c3c(C)cccc3C)[nH]2)cc1 (stereo not drawn),–,?,–,–,–,-54.7
Cc1cn([C@H]2C[C@H](O)[C@@H](/C=C/C(=O)NCc3ccco3)O2)c(=O)[nH]c1=O,–,–,–,–,–,–
O=C(CCN1C(=O)/C(=C\c2ccccc2)SC1=S)N1CCCCC1,–,–,–,·,?,–
O=C1CCCC2=C1C(c1cccs1)Nc1ccccc1N2 (stereo not drawn),–,–,–,20µM,–,–
CC(C)CCNC(=O)c1onc(CSc2ccccc2)c1C(=O)NCCC(C)C,–,4µM,–,–,–,–
O=C(Nc1ccc(F)cc1)c1oc2ccccc2c1NC(=O)C1CCCCC1,–,–,–,–,–,·
COc1ccc(-c2nnc(-c3ccc(F)cc3)o2)cc1,–,–,–,–,–,–
O=S(=O)(c1ccc2c(c1)OCCO2)N1CCN(Cc2ccc3c(c2)OCO3)CC1,–,–,–,–,–,-50.4
CC(O)(c1cccc(F)c1)c1nc(-c2ccncc2)cs1 (stereo not drawn),–,?,–,–,–,–
SMILES,GLP1R cytotox,GLP-1R inv ag,D3 ag,ClpP mod,GLP-1R agonist,D3 antag
COc1cc2nc(N3CCN(C)CC3)nc(NC3CCN(C)CC3)c2cc1OC,·,·,·,–,·,·
COc1ccc(CCNc2nc3cc(OC)c(OC)cc3c3nc(-c4ccccc4)nn23)cc1OC,–,–,–,?,·,·
CCOC(=O)c1cccc(NC(=O)c2sc3nc[nH]c(=O)c3c2C)c1,–,–,–,–,·,·
CNS(=O)(=O)c1cn(CC(=O)Nc2ccc(OC)cc2OC)cc1S(=O)(=O)NC,–,–,–,–,·,·
Cc1ccc(Cc2c(C)nc3nc(SCC(=O)NC(C)c4ccccc4)nn3c2C)cc1 (stereo not drawn),–,?,–,–,·,·
Cc1ccc(C(C)C)c(OCC(=O)Nc2ccc3c(c2)nc(CN2CCCC2)n3C)c1,?,10µM,–,–,–,-67

# Screens: PubChem BioAssay, National Center for Advancing Translational Sciences (NCATS)
